From the supplement of paper PMC6555819

Tests used:
Experiment in all cases: PBM binding z-score (relative to random genomic background probes); higher = stronger binding; sequences stand for … in GC…GCGATTGACAGCGTAGAATGAAGG
[1] = test system: RARb homodimer (NR concentration 270 nM)
Outline: (§1)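 The probes on custom Agilent 4×180K protein-binding microarrays were double-stranded, with 34-nt variable regions bearing direct-repeat seeds, single-nucleotide variants, half-site ablations and random human genomic background sequences. Incubation lasted 1 h with ligand-free nuclear receptor dimers in PBS pH 7.4, 2% milk, 0.02% Triton X-100, 1 mM DTT, 0.2 mg/mL BSA and 0.4 mg/ml salmon testes DNA. Antibodies against each partner (one per run) detected bound dimers, and fluorescence scans were regression-normalized. Binding z-scores take the random background probes as reference.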

[2] = test system: RARg:RXRa (NR concentration 270 nM, RXRa partner concentration 90 nM)
Outline: as §1

[3] = test system: RARg homodimer (NR concentration 270 nM)
Outline: as §1

[4] = test system: RXRa DBDmut IVT, anti-RXR (DBD mutation: RXRa K156A/R161A, NR concentration 90 nM)
Outline: as §1

[5] = test system: RXRa homodimer (NR concentration 180 nM)
Outline: as §1

[6] = test system: THRa:RXRa (NR concentration 90 nM, RXRa partner concentration 90 nM)
Outline: as §1

[7] = test system: THRa homodimer (NR concentration 90 nM)
Outline: as §1

[8] = test system: VDR:RXRa (NR concentration 270 nM, RXRa partner concentration 90 nM)
Outline: as §1

[9] = test system: VDR homodimer (NR concentration 270 nM)
Outline: as §1

Row | Sequence | PBM binding z-score [1] | PBM binding z-score [2] | PBM binding z-score [3] | PBM binding z-score [4] | PBM binding z-score [5] | PBM binding z-score [6] | PBM binding z-score [7] | PBM binding z-score [8] | PBM binding z-score [9]
1 | AGAACGAGGGCACGCTGATTTGATAGCAGAGTAG | 1.14 | 1.65 | 1.92 | 1.63 | 1.38 | 1.65 | -0.138 | 0.858 | 0.667
2 | ACTATTAGATGAGACGAGGGCAACCGATAGGTTG | 1.3 | 0.879 | 1.09 | 0.518 | 0.632 | 1.42 | 0.659 | 0.421 | 0.77
3 | TCAATTAGTTGATTAGGGCAACCGAAACAGCGGA | 0.454 | 0.298 | 0.178 | 0.983 | 0.591 | 0.541 | 0.0743 | 0.35 | 0.229
4 | GCGACTGGGGCAGCAGCAGGTTACCATAACTTAA | 0.746 | 0.167 | 0.234 | -0.331 | -0.00155 | 0.651 | -0.162 | -0.465 | -0.595
5 | CCTACTGGGCCATCAGGCCATTGATATCAACGTT | 0.414 | -0.00329 | 0.297 | -0.604 | -0.42 | 0.561 | 0.656 | -0.292 | -0.112
6 | ACACGGAGGACAAAGGTCAGAGCTACGCCAGTGA | 4.59 | 6.1 | 5.24 | 1.57 | 5.15 | 3.56 | 0.702 | 3.46 | 1.17
7 | CCAGACAGGTGAGAAGGGAACTCAGCCTCGATTA | 0.237 | -0.0873 | 0.115 | 0.063 | 0.0773 | 0.215 | 0.0826 | -0.443 | -0.25
8 | CGAACTAGGGCATTGACAGGACAGTGAATAGTAA | 0.812 | 1.07 | 1.13 | 0.467 | 0.388 | 0.559 | -0.0936 | -0.141 | 0.137
9 | CAAACTAGGTCAAGAGGTCAAATTCCGCTTCCCG | 5.63 | 8.27 | 7.69 | 2.86 | 8.31 | 4.58 | 2.73 | 6.17 | 4.49
10 | ATCGAAAGGTCGGAGGTGAGTATACCCACCCGAA | 2.03 | 3.26 | 3 | 0.388 | 3.28 | 1.77 | -0.0288 | 1.75 | 0.152
11 | CCTCGGAGGACAACAGGAGGGCAGAGCTGCCAGA | 1.42 | 0.94 | 2.08 | -0.00274 | -0.287 | 0.794 | -0.458 | -0.641 | -0.448
12 | TCTAGCAGGCCAGAGGGTAACTCAAGAGGTACGG | 0.228 | 0.127 | 0.174 | -0.0485 | 0.497 | -0.104 | -0.765 | -0.204 | -0.49
13 | AGAATGAGGTTACCAAAGCTCAGGGAAACGCTTG | 0.544 | 1.91 | 1.54 | 1.04 | 2.62 | 2.83 | 0.864 | 0.99 | -0.0119
14 | TCATATAGGAAAATGCTAGGTGAAAGTCCGATCT | 0.42 | 0.204 | 0.133 | 1.41 | 0.778 | 0.612 | 0.548 | 0.9 | 0.37
15 | ATCGAAAGGTCGTGAGGGGAGTATACAGAAAGGC | 2.78 | 4.4 | 3.89 | 1.72 | 5.16 | 2.72 | 0.843 | 3.55 | 1.42
16 | ATATGTAGATTATCGGGTCATTCAGTTTGCGCAT | 2.3 | 1.94 | 1.35 | 1.21 | 2.45 | 3.14 | 2.5 | 4.87 | 4.05
17 | GTACCAAGGTGCATAGGTCGTTGATGAGTAGGCG | 0.393 | 0.769 | 0.407 | 0.546 | 1.3 | 0.111 | -0.427 | 0.717 | 0.968
18 | ATCTCTAGGTAACCAAGTTCAATGAATGCCGAAC | 1.68 | 0.955 | 1.08 | 1.64 | 0.925 | 1.89 | 0.952 | 4.66 | 3.84
19 | AGCATGAGGTTACCAAAGATCAGGGAAACGCTTG | 1.04 | 2.27 | 1.81 | 1.12 | 2.78 | 2.96 | 0.893 | 1.28 | 0.309
20 | CCTCGGAGGACAGATGGTCAGAGCTGTCCGCTTT | 0.0769 | 0.0731 | 0.421 | -0.0448 | -0.625 | -0.175 | -0.332 | -0.581 | -0.436
21 | CTTTACGGGTCACTGACAGGTTATAGCATTTGGA | 3.58 | 6.21 | 5.08 | 2.54 | 5.93 | 3.18 | 0.855 | 3.94 | 1.15
22 | CAAACTAGCTCAAGGTCAAAGTCGGTTTGTGCCA | 4.04 | 4.12 | 3.84 | 2.23 | 4.51 | 3.95 | 3.59 | 4.51 | 3.7
23 | TCTTGTAGATCAGGAGGTTAAGAAAGCTGGCCAA | 0.528 | 0.46 | 0.00207 | 0.445 | 1.29 | 0.711 | -0.548 | 0.556 | -0.308
24 | CCTACTGGGCCCTTCAGAGGTCATTGATCATATG | 3.67 | 3.27 | 2.24 | -0.326 | 3.49 | 2.94 | 1.18 | 3.41 | 3.23
